Measured values published in the supplement of paper PMC11732987, “Enantioselective OTUD7B fragment discovery through chemoproteomics screening and high-throughput optimisation” (Communications Chemistry, 2025).

Tests used:
Test in all cases: log2 ratio of Biotin-Ahx-Ub-VS probe labelling (fragment/DMSO); higher = less target engagement (more negative = stronger competition), active = hit call of the paper (q ≤ 0.05, log2 ratio ≤ -1)
Conditions in all cases: compound concentration: 200 uM; treatment time: 3 h
USP42 = target: T1, USP42 (UniProt Q9H9J4)
T1 sequence (whole entry): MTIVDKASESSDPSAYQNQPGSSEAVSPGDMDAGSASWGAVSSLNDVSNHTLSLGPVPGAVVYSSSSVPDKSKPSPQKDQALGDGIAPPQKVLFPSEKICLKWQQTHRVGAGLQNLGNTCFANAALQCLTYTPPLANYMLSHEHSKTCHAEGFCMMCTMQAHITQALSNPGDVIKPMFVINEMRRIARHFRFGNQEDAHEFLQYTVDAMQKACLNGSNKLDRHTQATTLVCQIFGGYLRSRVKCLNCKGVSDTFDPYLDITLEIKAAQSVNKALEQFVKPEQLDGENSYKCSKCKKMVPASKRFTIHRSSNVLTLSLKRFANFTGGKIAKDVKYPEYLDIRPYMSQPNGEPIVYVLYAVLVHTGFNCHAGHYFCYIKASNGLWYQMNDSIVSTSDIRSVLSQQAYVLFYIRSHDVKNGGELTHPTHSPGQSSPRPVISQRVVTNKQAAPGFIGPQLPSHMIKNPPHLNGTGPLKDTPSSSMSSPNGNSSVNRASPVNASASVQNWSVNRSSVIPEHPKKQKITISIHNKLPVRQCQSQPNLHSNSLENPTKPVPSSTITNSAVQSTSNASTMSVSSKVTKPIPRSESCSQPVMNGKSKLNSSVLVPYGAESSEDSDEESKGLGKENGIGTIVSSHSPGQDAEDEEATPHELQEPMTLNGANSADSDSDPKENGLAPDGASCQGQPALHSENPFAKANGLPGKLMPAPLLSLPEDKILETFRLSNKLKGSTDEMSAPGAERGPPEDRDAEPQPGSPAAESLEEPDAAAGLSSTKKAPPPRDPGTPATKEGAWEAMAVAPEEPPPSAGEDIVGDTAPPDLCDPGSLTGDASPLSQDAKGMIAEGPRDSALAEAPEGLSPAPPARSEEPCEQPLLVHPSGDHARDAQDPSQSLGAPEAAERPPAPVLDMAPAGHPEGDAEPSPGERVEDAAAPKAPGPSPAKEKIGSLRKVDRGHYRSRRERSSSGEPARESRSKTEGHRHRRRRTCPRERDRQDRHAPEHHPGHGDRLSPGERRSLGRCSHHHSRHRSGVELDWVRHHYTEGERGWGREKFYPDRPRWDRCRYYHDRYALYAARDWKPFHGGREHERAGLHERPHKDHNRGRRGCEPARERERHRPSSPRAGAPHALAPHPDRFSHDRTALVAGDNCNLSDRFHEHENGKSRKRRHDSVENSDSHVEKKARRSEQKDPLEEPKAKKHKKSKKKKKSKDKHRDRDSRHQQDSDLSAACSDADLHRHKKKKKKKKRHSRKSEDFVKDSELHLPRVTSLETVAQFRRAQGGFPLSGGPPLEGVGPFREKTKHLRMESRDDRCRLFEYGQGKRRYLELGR
In short: (§1)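 Labelling with Biotin-Ahx-Ub-VS (0.5 µM final, 1 h) followed a 3 h triplicate treatment of HEK293T lysate (495 µg per sample, Tris/CHAPS/IGEPAL buffer with protease inhibitors) with fragment at 200 µM or vehicle. Labelled DUBs were NeutrAvidin-enriched, digested with LysC and trypsin, and run by diaPASEF LC-MS/MS. The values, average log2 fragment/vehicle ratios by unpaired t-test, come from global-median-normalised Spectronaut label-free quantities. Proteins with ≥2 unique peptides were used.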

USP46 = USP46 (UniProt P62068)
Chain of USP46 (P62068 whole entry): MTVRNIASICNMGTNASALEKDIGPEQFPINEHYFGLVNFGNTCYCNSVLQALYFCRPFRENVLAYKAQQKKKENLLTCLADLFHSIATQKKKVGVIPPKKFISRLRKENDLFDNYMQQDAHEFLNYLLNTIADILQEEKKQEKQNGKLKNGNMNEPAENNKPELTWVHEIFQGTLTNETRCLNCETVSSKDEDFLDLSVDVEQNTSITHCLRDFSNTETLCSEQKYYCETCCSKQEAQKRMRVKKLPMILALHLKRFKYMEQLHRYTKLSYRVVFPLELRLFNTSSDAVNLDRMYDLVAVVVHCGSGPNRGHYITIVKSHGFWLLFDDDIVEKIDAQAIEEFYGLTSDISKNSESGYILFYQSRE
In short: as §1

USP47 = target: T2, USP47 (UniProt Q96K76)
T2 sequence (whole entry): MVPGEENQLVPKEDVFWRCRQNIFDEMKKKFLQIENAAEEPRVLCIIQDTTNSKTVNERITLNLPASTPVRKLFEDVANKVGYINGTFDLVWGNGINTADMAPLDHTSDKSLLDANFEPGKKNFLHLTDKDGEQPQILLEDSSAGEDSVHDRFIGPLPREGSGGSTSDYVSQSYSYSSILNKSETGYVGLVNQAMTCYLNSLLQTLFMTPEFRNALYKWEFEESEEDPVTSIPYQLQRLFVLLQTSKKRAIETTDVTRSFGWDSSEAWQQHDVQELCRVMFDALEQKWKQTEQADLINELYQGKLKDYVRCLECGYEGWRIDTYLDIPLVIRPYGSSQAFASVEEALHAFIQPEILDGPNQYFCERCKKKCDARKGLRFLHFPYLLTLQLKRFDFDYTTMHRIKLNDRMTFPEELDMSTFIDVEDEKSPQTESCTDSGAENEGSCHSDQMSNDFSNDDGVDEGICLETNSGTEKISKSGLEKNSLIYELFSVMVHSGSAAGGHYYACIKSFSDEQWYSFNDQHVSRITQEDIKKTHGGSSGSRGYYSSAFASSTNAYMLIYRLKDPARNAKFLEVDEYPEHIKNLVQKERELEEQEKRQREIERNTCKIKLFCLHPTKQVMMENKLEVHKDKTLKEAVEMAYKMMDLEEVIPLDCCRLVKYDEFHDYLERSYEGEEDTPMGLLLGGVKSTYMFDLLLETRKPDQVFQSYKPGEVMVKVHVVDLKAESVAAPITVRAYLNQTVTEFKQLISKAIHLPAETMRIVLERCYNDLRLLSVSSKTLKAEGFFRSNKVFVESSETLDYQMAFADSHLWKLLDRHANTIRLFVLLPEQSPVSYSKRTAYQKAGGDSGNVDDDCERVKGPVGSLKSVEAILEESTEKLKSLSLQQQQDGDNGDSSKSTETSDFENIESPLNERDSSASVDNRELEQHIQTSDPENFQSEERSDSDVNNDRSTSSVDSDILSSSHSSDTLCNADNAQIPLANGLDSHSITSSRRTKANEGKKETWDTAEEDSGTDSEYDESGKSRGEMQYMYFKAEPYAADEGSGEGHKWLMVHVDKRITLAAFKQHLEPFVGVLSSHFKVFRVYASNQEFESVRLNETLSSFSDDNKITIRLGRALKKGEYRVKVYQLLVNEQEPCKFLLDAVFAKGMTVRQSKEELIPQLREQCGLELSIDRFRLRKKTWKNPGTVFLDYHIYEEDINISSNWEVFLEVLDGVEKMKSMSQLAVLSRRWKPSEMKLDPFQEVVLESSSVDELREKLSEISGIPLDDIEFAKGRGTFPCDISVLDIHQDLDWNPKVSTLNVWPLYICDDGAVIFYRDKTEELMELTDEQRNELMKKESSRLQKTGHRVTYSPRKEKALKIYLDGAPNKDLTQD
In short: as §1

USP48 = target: T3, USP48 (UniProt Q86UV5)
T3 sequence (whole entry): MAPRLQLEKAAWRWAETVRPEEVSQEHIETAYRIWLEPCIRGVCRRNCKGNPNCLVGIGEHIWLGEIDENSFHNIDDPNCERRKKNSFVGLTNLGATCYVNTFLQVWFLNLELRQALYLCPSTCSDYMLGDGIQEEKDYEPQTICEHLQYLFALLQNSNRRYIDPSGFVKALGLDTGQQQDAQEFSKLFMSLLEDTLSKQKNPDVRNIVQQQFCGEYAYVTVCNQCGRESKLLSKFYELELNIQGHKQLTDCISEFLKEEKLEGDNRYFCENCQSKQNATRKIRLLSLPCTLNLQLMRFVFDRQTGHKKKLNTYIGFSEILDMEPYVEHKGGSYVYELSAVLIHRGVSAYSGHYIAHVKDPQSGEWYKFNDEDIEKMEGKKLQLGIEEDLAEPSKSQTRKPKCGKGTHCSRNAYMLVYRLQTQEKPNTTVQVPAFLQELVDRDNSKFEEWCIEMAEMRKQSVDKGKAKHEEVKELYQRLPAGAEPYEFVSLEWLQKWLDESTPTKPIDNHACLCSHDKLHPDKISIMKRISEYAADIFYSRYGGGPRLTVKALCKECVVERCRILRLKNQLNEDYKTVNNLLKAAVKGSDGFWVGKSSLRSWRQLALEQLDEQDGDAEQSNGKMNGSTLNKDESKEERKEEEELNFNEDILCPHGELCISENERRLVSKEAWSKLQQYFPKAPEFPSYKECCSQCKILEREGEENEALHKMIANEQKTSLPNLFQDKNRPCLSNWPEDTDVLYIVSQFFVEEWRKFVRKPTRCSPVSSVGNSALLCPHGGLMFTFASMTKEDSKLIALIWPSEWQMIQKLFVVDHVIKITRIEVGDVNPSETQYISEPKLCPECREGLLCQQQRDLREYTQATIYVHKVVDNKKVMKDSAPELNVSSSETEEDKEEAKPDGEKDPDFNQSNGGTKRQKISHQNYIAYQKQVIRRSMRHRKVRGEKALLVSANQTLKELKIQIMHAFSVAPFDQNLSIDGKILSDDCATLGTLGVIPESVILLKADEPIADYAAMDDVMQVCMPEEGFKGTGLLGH
In short: as §1

USP5 = target: T4, USP5 (UniProt P45974)
T4 sequence (whole entry): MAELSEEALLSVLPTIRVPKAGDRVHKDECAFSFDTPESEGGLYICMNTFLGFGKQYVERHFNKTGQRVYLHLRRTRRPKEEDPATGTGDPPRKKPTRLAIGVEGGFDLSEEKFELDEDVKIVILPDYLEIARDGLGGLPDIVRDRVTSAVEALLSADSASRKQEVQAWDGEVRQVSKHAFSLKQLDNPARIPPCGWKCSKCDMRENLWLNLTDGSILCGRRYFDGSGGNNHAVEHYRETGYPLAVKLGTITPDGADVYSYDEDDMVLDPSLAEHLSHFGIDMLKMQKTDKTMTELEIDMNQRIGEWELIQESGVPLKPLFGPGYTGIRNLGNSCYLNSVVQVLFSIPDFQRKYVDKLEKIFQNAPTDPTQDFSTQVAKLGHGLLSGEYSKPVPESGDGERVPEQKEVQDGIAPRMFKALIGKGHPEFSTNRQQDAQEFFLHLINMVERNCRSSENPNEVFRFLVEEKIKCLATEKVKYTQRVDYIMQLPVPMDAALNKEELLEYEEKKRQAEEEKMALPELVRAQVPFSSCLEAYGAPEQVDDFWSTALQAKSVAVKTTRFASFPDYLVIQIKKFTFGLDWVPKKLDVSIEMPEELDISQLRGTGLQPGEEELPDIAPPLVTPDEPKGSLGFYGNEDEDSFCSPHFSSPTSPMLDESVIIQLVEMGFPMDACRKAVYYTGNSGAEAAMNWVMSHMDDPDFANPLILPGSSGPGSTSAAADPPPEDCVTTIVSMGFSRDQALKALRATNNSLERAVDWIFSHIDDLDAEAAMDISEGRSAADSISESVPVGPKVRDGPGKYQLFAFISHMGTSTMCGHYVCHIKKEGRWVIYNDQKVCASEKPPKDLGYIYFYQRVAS
In short: as §1

USP54 = USP54 (UniProt Q70EL1)
Chain of USP54 (Q70EL1 whole entry): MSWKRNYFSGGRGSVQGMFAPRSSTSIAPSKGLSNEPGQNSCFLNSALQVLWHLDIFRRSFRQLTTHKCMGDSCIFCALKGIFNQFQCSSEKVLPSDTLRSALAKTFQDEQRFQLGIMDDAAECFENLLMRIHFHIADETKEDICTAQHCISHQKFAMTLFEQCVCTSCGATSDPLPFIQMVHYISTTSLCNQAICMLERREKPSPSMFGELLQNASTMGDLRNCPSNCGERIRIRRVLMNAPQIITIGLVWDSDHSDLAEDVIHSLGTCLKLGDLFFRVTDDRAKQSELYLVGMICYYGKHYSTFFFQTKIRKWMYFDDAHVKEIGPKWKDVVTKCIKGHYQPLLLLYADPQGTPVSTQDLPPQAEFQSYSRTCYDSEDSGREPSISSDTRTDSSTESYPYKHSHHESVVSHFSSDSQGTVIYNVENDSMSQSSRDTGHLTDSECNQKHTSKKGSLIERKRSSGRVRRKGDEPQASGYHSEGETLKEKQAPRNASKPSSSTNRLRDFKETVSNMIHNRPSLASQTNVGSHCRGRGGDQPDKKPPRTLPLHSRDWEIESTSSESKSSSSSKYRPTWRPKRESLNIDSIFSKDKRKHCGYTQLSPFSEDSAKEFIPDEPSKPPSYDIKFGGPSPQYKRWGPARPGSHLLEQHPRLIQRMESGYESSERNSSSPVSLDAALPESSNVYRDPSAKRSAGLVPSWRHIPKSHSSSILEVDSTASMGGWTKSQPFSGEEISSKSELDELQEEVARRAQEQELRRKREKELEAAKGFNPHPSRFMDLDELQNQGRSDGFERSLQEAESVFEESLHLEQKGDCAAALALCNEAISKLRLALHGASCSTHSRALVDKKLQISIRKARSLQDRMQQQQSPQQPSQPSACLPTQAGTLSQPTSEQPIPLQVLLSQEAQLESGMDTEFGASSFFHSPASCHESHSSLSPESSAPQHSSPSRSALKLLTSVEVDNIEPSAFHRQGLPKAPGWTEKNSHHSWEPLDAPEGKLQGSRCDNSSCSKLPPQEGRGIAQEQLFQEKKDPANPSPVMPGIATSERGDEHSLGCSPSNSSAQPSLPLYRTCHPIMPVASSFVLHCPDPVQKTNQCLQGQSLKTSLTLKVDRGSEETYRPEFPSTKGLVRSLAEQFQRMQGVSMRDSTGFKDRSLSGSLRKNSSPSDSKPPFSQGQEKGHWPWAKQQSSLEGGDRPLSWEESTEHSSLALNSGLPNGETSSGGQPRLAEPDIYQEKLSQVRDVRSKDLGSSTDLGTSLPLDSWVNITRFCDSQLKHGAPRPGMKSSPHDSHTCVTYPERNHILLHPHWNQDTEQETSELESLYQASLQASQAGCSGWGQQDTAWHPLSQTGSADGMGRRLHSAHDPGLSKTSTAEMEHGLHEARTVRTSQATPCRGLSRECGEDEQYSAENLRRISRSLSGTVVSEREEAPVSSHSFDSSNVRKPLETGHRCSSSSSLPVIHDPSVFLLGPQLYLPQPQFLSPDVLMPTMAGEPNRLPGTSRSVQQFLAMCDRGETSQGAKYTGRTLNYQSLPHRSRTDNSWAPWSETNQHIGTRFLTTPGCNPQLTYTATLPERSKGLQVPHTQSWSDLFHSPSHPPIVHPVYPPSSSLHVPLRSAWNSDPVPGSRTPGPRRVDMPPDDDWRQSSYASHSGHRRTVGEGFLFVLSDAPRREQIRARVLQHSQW
In short: as §1

USP7 = USP7 (UniProt Q93009)
Chain of USP7 (Q93009 whole entry, looked up): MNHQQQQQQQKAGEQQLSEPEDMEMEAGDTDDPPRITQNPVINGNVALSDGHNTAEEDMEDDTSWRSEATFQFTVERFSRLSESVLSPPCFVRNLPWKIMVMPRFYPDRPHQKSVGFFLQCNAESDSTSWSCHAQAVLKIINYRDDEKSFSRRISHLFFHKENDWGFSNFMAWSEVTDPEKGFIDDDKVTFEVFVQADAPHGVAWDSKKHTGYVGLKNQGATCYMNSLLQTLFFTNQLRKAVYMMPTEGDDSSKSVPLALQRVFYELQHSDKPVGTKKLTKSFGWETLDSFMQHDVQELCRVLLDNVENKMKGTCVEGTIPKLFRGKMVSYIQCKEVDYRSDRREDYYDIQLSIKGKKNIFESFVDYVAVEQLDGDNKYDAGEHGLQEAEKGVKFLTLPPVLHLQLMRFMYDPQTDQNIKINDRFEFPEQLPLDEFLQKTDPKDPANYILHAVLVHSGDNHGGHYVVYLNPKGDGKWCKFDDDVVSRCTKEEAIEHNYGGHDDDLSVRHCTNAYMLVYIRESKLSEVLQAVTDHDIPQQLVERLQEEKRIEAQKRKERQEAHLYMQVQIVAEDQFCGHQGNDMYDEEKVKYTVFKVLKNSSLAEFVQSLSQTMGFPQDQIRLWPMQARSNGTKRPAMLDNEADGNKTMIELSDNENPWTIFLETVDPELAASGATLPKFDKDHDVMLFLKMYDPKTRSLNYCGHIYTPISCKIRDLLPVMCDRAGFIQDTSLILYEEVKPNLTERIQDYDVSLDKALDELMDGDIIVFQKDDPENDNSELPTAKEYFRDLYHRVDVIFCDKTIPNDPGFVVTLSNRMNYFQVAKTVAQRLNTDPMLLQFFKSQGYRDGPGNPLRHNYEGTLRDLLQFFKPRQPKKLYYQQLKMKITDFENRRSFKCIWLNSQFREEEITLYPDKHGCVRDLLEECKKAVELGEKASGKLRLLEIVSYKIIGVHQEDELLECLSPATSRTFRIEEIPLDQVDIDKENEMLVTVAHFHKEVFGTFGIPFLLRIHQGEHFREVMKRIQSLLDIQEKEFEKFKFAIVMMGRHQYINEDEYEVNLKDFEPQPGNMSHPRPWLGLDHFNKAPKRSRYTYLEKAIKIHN
In short: as §1

USP8 = target: T5, USP8 (UniProt P40818)
T5 sequence (whole entry): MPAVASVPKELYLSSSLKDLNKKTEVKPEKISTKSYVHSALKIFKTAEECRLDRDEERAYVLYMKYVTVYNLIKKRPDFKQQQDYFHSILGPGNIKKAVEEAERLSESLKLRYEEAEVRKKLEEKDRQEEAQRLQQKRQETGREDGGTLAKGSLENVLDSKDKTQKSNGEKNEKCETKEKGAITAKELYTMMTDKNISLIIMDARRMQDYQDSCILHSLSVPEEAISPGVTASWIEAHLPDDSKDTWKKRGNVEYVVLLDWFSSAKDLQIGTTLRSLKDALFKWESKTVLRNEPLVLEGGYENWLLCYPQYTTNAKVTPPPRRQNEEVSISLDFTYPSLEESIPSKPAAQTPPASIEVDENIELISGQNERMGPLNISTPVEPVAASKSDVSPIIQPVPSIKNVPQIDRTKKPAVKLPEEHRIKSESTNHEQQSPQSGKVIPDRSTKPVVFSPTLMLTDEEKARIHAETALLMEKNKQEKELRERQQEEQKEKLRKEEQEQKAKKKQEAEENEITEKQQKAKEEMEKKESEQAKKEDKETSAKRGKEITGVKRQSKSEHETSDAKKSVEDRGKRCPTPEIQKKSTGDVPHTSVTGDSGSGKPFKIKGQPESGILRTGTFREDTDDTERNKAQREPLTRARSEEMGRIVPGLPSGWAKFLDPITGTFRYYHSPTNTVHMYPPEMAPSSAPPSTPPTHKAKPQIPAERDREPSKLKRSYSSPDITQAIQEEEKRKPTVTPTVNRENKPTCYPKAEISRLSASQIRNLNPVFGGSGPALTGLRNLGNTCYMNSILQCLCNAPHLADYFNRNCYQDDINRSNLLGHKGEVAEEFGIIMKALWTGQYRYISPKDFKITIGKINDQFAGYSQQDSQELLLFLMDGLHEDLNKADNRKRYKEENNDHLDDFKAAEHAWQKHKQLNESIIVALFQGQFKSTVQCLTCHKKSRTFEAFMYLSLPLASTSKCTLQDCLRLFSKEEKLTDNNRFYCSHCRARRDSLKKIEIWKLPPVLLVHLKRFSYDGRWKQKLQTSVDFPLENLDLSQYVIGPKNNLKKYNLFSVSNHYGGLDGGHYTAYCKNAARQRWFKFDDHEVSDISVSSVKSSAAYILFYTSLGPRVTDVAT
In short: as §1

USP9X = USP9X (UniProt Q93008)
In short: as §1

UniProt O00487 = target: UniProt O00487
Chain of UniProt O00487 (O00487 whole entry): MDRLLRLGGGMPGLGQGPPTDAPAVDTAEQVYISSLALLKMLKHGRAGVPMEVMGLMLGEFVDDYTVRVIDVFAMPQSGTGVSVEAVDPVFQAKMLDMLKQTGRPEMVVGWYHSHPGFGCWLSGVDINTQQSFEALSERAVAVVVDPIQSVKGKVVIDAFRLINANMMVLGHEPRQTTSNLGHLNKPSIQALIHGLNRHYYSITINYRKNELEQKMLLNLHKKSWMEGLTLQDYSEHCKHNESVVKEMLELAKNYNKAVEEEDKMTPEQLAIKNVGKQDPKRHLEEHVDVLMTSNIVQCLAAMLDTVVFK
In short: as §1

Measured: log2 ratio of Biotin-Ahx-Ub-VS probe labelling

CC(NC(=O)CCl)c1ccc2[nH]ncc2c1 (stereo not given)
inactive: USP42 0.605 | USP46 -0.239 | USP47 0.0542 | USP48 -0.411 | USP5 -0.557 | USP54 0.532 | USP7 -0.578 | USP8 -0.403 | USP9X -0.429 | UniProt O00487 -0.121
